# Experimental data taken from PubChem BioAssay.
# Where “and” joins values, the source holds several entries; their conditions need not be identical. Identical values can stand only once. Inconclusive results are not listed. For some assays here: Results with a measured potency or affinity are listed apart. Calls of active or inactive are those of the source. Unless noted, how the calls were made is not given here.
# How the values were obtained:
# [1] = tested on: Aerobactin synthetase IucA (Klebsiella pneumoniae hvKP1); assay: Biochemical IucA enzyme inhibition primary screen of the Spectrum library (AID 1346200); settings: malachite green pyrophosphate, A620, at 8 µM, stronger effect = lower value;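 further: 100% = wells without compound and 0% = wells lacking enzyme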
# [2] = tested on: Aerobactin synthetase IucA (Klebsiella pneumoniae, hypervirulent); assay: IucA enzyme inhibition, biochemical, LOPAC library, absorbance readout (AID 1346212); settings: IucA enzyme assay, absorbance (OD) readout; stronger effect = lower value; concentration not given here;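 further: 100% = no compound wells and 0% = no enzyme wells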
# [3] = phospholipid biosynthesis inhibitors in animal cells, primary screen, cell-based, LOPAC library, screen 4 (AID 1347384); settings: phospholipid biosynthesis inhibition screen, at 10 µM
# [4] = circadian clock period modulators, cell-based, LOPAC library, luminescence reporter (AID 2774); settings: circadian reporter cells, at 7 µM, actives lie on both sides;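 further: values are relative to mean of DMSO wells on each plate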
# [5] = tested on: Hepatitis C virus NS3 helicase; assay: HCV NS3 helicase inhibitors, primary screen, biochemical, fluorescence polarization, LOPAC1280 library (AID 687035; in the data active means inhibition above about 37%); settings: Purified HCV NS3 helicase, Cy5-dT15 ssDNA binding fluorescence polarization; stronger effect = higher value; concentration not given here
# [6] = Cy5 fluorescence quenching or enhancement artefacts, artefact control for HCV NS3 helicase inhibitor project, biochemical, LOPAC1280 (AID 687037); settings: Cy5-DNA-NS3h complex fluorescence interference counterscreen
# [7] = sensitizers of A549 cells to miR-34 induction, primary screen, imaging, A549 dox-inducible miR-34, nuclei and caspase counts (AID 1347080;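 active means compounds whose cell count with miR-34 switched on is under 0.7 times the count with it off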); settings: A549 miR-34 inducible, Hoechst nuclei count, 48 h
# [8] = viability rescue of complex I mutant cybrids, primary screen, cell-based, galactose medium, ATP luminescence (AID 1645843;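 active means z-score of at least 1.8 in each of two replicates, scored against plate mean and spread of sample wells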;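 further: positive z means more ATP and so rescue of galactose-driven cybrid death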); settings: complex I mutant cybrid cells, 72 h, stronger effect = higher value
# [9] = polyglutamine-triggered caspase-3 activation inhibitors, cell-based (AID 1583); settings: polyglutamine-induced caspase-3 activation, cell assay; stronger effect = higher value;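 tested at 10 µM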
# [10] = target: Huntingtin (Homo sapiens) (UniProt P42858); assay: inhibitors of mutant Htt aggregation in vitro, dose response, QA1 (AID 1584); settings: in vitro mutant huntingtin aggregation assay; confirmation test; at 10 µM; stronger effect = lower value
# Chain of Huntingtin (Homo sapiens) (P42858 whole entry, looked up): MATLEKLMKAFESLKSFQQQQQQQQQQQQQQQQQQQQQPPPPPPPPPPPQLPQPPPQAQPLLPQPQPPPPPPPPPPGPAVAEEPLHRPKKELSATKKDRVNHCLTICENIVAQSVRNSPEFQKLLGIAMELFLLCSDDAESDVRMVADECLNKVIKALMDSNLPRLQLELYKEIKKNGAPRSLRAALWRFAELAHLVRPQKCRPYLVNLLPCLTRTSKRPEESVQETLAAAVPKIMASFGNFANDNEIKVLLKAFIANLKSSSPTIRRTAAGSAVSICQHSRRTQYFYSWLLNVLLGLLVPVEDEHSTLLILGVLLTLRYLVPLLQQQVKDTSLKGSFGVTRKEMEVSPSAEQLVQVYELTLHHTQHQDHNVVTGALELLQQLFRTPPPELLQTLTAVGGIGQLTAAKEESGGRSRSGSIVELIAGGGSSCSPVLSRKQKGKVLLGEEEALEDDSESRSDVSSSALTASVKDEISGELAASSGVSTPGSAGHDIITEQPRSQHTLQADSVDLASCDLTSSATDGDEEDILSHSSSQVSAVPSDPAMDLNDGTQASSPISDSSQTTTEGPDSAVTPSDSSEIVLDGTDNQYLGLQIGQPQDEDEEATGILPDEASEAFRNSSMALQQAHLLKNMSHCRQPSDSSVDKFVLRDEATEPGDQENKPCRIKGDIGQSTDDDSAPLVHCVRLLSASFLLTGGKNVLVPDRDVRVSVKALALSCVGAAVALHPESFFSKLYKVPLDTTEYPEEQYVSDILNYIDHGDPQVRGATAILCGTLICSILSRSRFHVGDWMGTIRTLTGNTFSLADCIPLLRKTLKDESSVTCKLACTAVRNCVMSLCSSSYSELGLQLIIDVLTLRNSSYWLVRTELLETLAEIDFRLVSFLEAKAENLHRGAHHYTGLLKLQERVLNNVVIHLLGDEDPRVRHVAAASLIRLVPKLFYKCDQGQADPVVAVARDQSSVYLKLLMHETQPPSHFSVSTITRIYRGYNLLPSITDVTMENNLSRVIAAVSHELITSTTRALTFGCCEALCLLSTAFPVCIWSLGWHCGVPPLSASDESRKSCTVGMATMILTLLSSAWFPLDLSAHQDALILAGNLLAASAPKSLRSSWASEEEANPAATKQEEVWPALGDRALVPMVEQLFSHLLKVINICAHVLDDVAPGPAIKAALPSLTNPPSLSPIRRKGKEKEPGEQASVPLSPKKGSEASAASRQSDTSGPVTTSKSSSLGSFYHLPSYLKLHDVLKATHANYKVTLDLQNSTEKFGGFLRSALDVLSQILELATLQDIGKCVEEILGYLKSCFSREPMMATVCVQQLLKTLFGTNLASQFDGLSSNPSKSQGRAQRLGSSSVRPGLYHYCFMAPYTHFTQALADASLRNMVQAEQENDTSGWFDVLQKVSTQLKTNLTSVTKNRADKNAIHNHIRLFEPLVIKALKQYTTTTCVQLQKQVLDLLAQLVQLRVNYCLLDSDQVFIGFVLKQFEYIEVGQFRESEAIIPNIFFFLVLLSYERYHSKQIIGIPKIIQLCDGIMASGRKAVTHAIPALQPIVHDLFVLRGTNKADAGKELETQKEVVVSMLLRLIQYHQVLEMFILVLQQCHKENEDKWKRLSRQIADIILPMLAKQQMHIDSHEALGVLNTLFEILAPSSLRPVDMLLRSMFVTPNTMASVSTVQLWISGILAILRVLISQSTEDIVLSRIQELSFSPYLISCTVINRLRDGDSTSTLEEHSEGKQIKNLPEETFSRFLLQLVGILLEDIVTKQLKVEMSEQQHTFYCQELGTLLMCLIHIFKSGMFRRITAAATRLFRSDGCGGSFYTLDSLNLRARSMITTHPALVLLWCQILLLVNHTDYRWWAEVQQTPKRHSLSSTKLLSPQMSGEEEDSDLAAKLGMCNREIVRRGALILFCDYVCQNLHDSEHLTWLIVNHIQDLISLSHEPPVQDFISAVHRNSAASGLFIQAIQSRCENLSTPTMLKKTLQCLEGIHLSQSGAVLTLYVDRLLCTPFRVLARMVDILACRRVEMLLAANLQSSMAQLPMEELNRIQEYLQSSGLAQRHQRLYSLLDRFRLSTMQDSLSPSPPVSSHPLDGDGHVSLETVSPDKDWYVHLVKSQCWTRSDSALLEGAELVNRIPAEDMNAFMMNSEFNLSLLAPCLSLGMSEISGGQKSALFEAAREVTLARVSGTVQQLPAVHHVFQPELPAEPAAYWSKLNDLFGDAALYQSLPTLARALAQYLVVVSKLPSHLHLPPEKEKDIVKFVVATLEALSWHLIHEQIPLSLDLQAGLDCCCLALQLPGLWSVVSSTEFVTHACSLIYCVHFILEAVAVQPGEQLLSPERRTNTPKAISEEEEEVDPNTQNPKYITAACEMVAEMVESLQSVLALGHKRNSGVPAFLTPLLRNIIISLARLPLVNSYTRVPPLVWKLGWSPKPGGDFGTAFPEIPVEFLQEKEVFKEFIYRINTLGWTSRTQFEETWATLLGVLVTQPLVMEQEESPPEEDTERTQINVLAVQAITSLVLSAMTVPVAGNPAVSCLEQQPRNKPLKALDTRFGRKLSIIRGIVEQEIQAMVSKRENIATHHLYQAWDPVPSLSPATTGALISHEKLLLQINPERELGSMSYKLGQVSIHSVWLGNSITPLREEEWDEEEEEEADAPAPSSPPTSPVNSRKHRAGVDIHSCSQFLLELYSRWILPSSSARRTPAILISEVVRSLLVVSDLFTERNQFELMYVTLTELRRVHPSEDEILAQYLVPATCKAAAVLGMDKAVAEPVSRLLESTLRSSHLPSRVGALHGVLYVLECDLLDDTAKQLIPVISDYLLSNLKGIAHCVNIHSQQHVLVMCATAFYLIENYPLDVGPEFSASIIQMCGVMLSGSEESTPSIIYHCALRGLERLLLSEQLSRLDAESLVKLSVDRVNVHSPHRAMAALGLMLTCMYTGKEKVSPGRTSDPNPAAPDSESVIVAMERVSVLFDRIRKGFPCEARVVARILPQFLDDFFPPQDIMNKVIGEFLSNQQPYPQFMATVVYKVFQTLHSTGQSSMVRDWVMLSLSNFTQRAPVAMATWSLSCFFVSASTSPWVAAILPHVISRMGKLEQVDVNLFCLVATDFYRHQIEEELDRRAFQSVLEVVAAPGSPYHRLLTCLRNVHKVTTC
# [11] = suppressors of polyQ aggregation in yeast, 75Q-TubU reporter (AID 1593); settings: Yeast 75Q polyglutamine aggregation reporter
# [12] = rescue of polyQ-huntingtin neuronal dysfunction in worms, whole organism, C. elegans mechanosensory neurons, N-terminal huntingtin (AID 1599); settings: touch response, stronger effect = higher value
# [13] = inhibitors of mitochondrial cytochrome c release, biochemical, purified mitochondria (AID 1603); settings: stronger effect = lower value;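 further: mouse liver mitochondria challenged with calcium chloride; signal normalized to the plate average as 100%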
# [14] = inhibitors of polyQ protein aggregation (AID 1604); settings: polyglutamine-induced protein aggregation inhibition assay; stronger effect = higher value; tested at 2.5 µM
# [15] = enhancers of glutamate uptake in motor neurons, MN-1 cell line (AID 1612); settings: MN-1 motor neuron cells, stronger effect = higher value;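 further: tested at 1 µM final; 0% = mean of DMSO vehicle wells on each plate; positive means more glutamate uptake than control and negative means less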
# [16] = suppressors of polyglutamine aggregation in yeast, 75Q-TubH (AID 1616); settings: S. cerevisiae 75Q-TubH polyglutamine aggregation suppression; stronger effect = higher value
# [17] = measured here: relative caspase fold change +Dox/-Dox
# [18] = measured here: total cells with miR-34 induction, stronger effect = lower value
# [19] = measured here: total cells without miR-34 induction
smiles,measurement,setting,value
Clc1cccc(Cl)c1NC1=NCCN1,activity remaining,[1],119% (inactive)
same,remaining activity,[2],122% (inactive)
CN(C)CCC=C1c2ccccc2C=Cc2ccccc21,activity remaining,[1],111% (inactive)
same,remaining activity,[2],109% (inactive)
CC(C)COCC(CN(Cc1ccccc1)c1ccccc1)N1CCCC1 (stereo not given),activity remaining,[1],126% (inactive)
same,remaining activity,[2],91.4% (inactive)
CN1CCN(CCCN2c3ccccc3Sc3ccc(Cl)cc32)CC1,activity remaining,[1],123% (inactive)
same,remaining activity,[2],86.1% (inactive)
same,outcome,[3],inactive
CC1OC1P(=O)(O)O (stereo not given),period change,[4],-0.1 h (inactive)
same,inhibition,[5],-2% (inactive)
same,fluorescence ratio (interference),[6],1 (inactive)
same,activity remaining,[1],94.8% (inactive)
same,remaining activity,[2],105% (inactive)
same,fold change,[7]; stronger effect = lower value,1.08 (inactive) and 0.849 (inactive)
same,fold change,[7]; [17],1.1 and 5.83
same,cell count,[7]; [18],10700 and 11000
same,cell count,[7]; [19],9890 and 12900
same,z-score,[8],0.665 (inactive)
CN(C)CCCN1c2ccccc2Sc2ccc(C(F)(F)F)cc21,activity remaining,[1],108% (inactive)
same,remaining activity,[2],97% (inactive)
C1CCc2nnnn2CC1,activity remaining,[1],112% (inactive)
same,remaining activity,[2],107% (inactive)
COc1cc2nc(N3CCN(C(=O)C4CCCO4)CC3)nc(N)c2cc1OC (stereo not given),activity remaining,[1],119% (inactive)
same,remaining activity,[2],102% (inactive)
CCCCCCCCCCCCCC(=O)O[C@@H]1[C@@H](C)[C@@]2(O)[C@@H](C=C(CO)C[C@]3(O)C(=O)C(C)=C[C@@H]23)[C@@H]2C(C)(C)[C@]12OC(C)=O,activity remaining,[1],115% (inactive)
same,remaining activity,[2],75.1% (inactive)
same,fold change,[7]; stronger effect = lower value,0.96 (inactive)
same,fold change,[7]; [17],1.01
same,cell count,[7]; [18],240
same,cell count,[7]; [19],250
C[n+]1cc2c3c(ccc2c2ccc4cc5c(cc4c21)OCO5)OCO3,inhibition,[9],89.4%
same,aggregation ratio,[10],0.44
same,score,[11],0.8
same,rescue above control,[12],-18
same,cytochrome c release ratio,[13],1.22
same,inhibition of aggregation,[14],-2.89%
same,glutamate uptake change,[15],-11.9%
same,aggregation suppression score,[16],0.576
same,activity remaining,[1],97.5% (inactive)
same,remaining activity,[2],102% (inactive)
N[C@@H](CC(=O)N1CCn2c(nnc2C(F)(F)F)C1)Cc1cc(F)c(F)cc1F,activity remaining,[1],110% (inactive)
same,fold change,"[7]; stronger effect = lower value, cell number ratio, induced over uninduced",0.907 (inactive)
same,fold change,[7]; [17],5.09
same,cell count,[7]; [18],11900
same,cell count,[7]; [19],13100
COc1ccccc1OCC(O)CN1CCN(CC(=O)Nc2c(C)cccc2C)CC1 (stereo not given),activity remaining,[1],122% (inactive)
same,remaining activity,[2],97.8% (inactive)
CC(CCc1ccccc1)NCC(O)c1ccc(O)c(C(N)=O)c1 (stereo not given),activity remaining,[1],121% (inactive)
same,remaining activity,[2],112% (inactive)
COc1ccc2cc([C@H](C)C(=O)O)ccc2c1,activity remaining,[1],101% (inactive)
same,remaining activity,[2],91.4% (inactive)
COc1ccc2c(c1)c(CC(=O)O)c(C)n2C(=O)c1ccc(Cl)cc1,activity remaining,[1],103% (inactive)
same,remaining activity,[2],92% (inactive)
CC(N)C(=O)OC(C)(C)Cc1ccc(Cl)cc1 (stereo not given),period change,[4],-0.005 h (inactive)
same,inhibition,[5],-4% (inactive)
same,fluorescence ratio (interference),[6],1 (inactive)
same,activity remaining,[1],86.1% (inactive)
same,remaining activity,[2],119% (inactive)
same,fold change,[7]; stronger effect = lower value,1.02 (inactive)
same,fold change,[7]; [17],1.79
same,cell count,[7]; [18],10500
same,cell count,[7]; [19],10300
same,z-score,[8],-0.85 (inactive)
O=C(C1CCCCC1)N1CC(=O)N2CCc3ccccc3C2C1 (stereo not given),activity remaining,[1],123% (inactive)
same,remaining activity,[2],104% (inactive)
CN(C)C(=O)Oc1ccc[n+](C)c1,activity remaining,[1],93.4% (inactive)
same,remaining activity,[2],91.3% (inactive)
CN(C)c1ccc(O)c2c1C[C@H]1C[C@H]3[C@H](N(C)C)C(=O)C(C(N)=O)=C(O)[C@@]3(O)C(=O)C1=C2O,activity remaining,[1],105% (inactive)
same,remaining activity,[2],110% (inactive)
O=C(O)C1=CC(=C(c2ccc(O)c(C(=O)O)c2)c2ccc(O)c(C(=O)O)c2)C=CC1=O,activity remaining,[1],101% (inactive)
same,remaining activity,[2],103% (inactive)
CCCn1c(=O)c2[nH]c(C3CCCC3)nc2n(CCC)c1=O,activity remaining,[1],82.2% (inactive)
same,remaining activity,[2],76.9% (inactive)
NCCc1ccc(O)c(O)c1,activity remaining,[1],103% (inactive) and 107% (inactive)
same,remaining activity,[2],104% (inactive)
COC(=O)C1=C(C)NC(C)=C(C(=O)OC)C1c1ccccc1[N+](=O)[O-],activity remaining,[1],100% (inactive)
same,remaining activity,[2],115% (inactive)
O=c1n(CCCN2CCN(c3cccc(Cl)c3)CC2)nc2ccccn12,activity remaining,[1],112% (inactive)
same,remaining activity,[2],118% (inactive)
